# Assay results from the supplement of paper PMC8728848.
# The entries come from a sample that favours the strongest signals as a whole.
# What was measured:
# Assay in all cases: glycan array binding signal (z-score within array); higher = stronger binding
# Conditions in all cases: glycan notation: IUPAC condensed, linker removed; mutation: F63H
# [1] = biological target: Gal3S(b1-3)[Fuc(a1-4)]GlcNAc
# In short: (§1)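 The binding signal is a Z-score computed within each array. Data were drawn from 3228 arrays in the Consortium for Functional Glycomics database, restricted to those with a known protein sequence. Scores were averaged over arrays of the same protein sequence at different concentrations or buffers, and over linkers, and negative values can be taken as non-binding.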
# Gal4S(b1-4)GlcNAc = biological target: Gal4S(b1-4)GlcNAc
# In short: as §1
# GalNAc(b1-3)GlcNAc = biological target: GalNAc(b1-3)GlcNAc
# In short: as §1
# [2] = biological target: Glc(a1-6)Glc(a1-6)Glc(a1-6)Glc
# In short: as §1
# GlcA(b1-6)Gal = biological target: GlcA(b1-6)Gal
# In short: as §1
# [3] = biological target: GlcA3S(b1-3)Gal(b1-4)GlcNAc(b1-2)Man
# In short: as §1
# [4] = biological target: GlcA3S(b1-3)Gal(b1-4)GlcNAc(b1-3)Gal(b1-4)Glc
# In short: as §1
# [5] = biological target: GlcNAc(a1-4)Gal(b1-4)GlcNAc(b1-3)Gal(b1-4)GlcNAc
# In short: as §1
# [6] = biological target: GlcNAc(b1-2)Man(a1-3)[GlcNAc(b1-4)][GlcNAc(b1-2)Man(a1-6)]Man(b1-4)GlcNAc(b1-4)[Fuc(a1-6)]GlcNAc
# In short: as §1
# GlcNAc(b1-3)Gal(b1-4)Glc = biological target: GlcNAc(b1-3)Gal(b1-4)Glc
# In short: as §1
# [7] = biological target: GlcNAc(b1-3)Gal(b1-4)GlcNAc(b1-3)Gal(b1-4)GlcNAc(b1-2)[GlcNAc(b1-3)Gal(b1-4)GlcNAc(b1-3)Gal(b1-4)GlcNAc(b1-6)]Man(a1-6)[GlcNAc(b1-3)Gal(b1-4)GlcNAc(b1-3)Gal(b1-4)GlcNAc(b1-2)Man(a1-3)]Man(b1-4)GlcNAc(b1-4)[Fuc(a1-6)]GlcNAc
# In short: as §1
# [8] = biological target: GlcNAc(b1-3)Gal(b1-4)GlcNAc(b1-3)Gal(b1-4)GlcNAc(b1-3)Gal(b1-4)GlcNAc(b1-2)Man(a1-3)[GlcNAc(b1-3)Gal(b1-4)GlcNAc(b1-3)Gal(b1-4)GlcNAc(b1-3)Gal(b1-4)GlcNAc(b1-2)Man(a1-6)]Man(b1-4)GlcNAc(b1-4)[Fuc(a1-6)]GlcNAc
# In short: as §1
# [9] = biological target: GlcNAc(b1-3)Gal(b1-4)GlcNAc(b1-3)Gal(b1-4)GlcNAc(b1-3)Gal(b1-4)GlcNAc(b1-3)Gal(b1-4)GlcNAc(b1-2)[GlcNAc(b1-3)Gal(b1-4)GlcNAc(b1-3)Gal(b1-4)GlcNAc(b1-3)Gal(b1-4)GlcNAc(b1-3)Gal(b1-4)GlcNAc(b1-6)]Man(a1-6)[GlcNAc(b1-3)Gal(b1-4)GlcNAc(b1-3)Gal(b1-4)GlcNAc(b1-3)Gal(b1-4)GlcNAc(b1-3)Gal(b1-4)GlcNAc(b1-2)Man(a1-3)]Man(b1-4)GlcNAc(b1-4)[Fuc(a1-6)]GlcNAc
# In short: as §1
# [10] = biological target: GlcNAc(b1-3)Gal(b1-4)GlcNAc(b1-3)[GlcNAc(b1-3)Gal(b1-4)GlcNAc(b1-3)]GalNAc
# In short: as §1
# GlcNAc(b1-3)Man = biological target: GlcNAc(b1-3)Man
# In short: as §1
# [11] = biological target: GlcNAc(b1-3)[GlcNAc(b1-4)][GlcNAc(b1-6)]GlcNAc
# In short: as §1
# [12] = biological target: GlcNAc(b1-3)[GlcNAc(b1-6)]GalNAc
# In short: as §1
# Kdn(a2-3)Gal(b1-3)GlcNAc = biological target: Kdn(a2-3)Gal(b1-3)GlcNAc
# In short: as §1
# [13] = biological target: Man(a1-2)Man(a1-2)Man(a1-6)[Man(a1-3)]Man
# In short: as §1
# Man(a1-2)Man(a1-3)Man = biological target: Man(a1-2)Man(a1-3)Man
# In short: as §1
# [14] = biological target: Neu5Ac(a2-3)Gal(b1-3)GalNAc(b1-4)Gal(b1-4)Glc
# In short: as §1
# [15] = biological target: Neu5Ac(a2-3)Gal(b1-3)GlcNAc
# In short: as §1
# [16] = biological target: Neu5Ac(a2-3)Gal(b1-3)[Fuc(a1-4)]GlcNAc(b1-3)Gal(b1-4)[Fuc(a1-3)]GlcNAc
# In short: as §1
# [17] = biological target: Neu5Ac(a2-3)Gal(b1-3)[GlcNAc(b1-6)]GalNAc
# In short: as §1
# [18] = biological target: Neu5Ac(a2-3)Gal(b1-4)GlcNAc(b1-2)[Neu5Ac(a2-3)Gal(b1-4)GlcNAc(b1-4)]Man(a1-3)[GlcNAc(b1-4)][Neu5Ac(a2-3)Gal(b1-4)GlcNAc(b1-4)Man(a1-6)]Man(b1-4)GlcNAc(b1-4)GlcNAc
# In short: as §1
# [19] = biological target: Neu5Ac(a2-3)Gal(b1-4)GlcNAc(b1-2)[Neu5Ac(a2-3)Gal(b1-4)GlcNAc(b1-6)]Man(a1-6)[Neu5Ac(a2-3)Gal(b1-4)GlcNAc(b1-2)Man(a1-3)][GlcNAc(b1-4)]Man(b1-4)GlcNAc(b1-4)GlcNAc
# In short: as §1
# [20] = biological target: Neu5Ac(a2-3)Gal(b1-4)GlcNAc(b1-6)[Gal(b1-3)]GalNAc
# In short: as §1
# [21] = biological target: Neu5Ac(a2-6)Gal(b1-4)GlcNAc(b1-2)Man(a1-3)[GlcNAc(b1-2)Man(a1-6)]Man(b1-4)GlcNAc(b1-4)GlcNAc
# In short: as §1
# [22] = biological target: Neu5Ac(a2-6)Gal(b1-4)GlcNAc(b1-3)Gal(b1-4)GlcNAc(b1-2)Man(a1-3)[Neu5Ac(a2-6)Gal(b1-4)GlcNAc(b1-3)Gal(b1-4)GlcNAc(b1-2)Man(a1-6)]GalNAc
# In short: as §1
# [23] = biological target: Neu5Ac(a2-6)Gal(b1-4)GlcNAc(b1-6)[Gal(b1-3)]GalNAc
# In short: as §1
# Neu5Gc(a2-3)Gal(b1-4)Glc = biological target: Neu5Gc(a2-3)Gal(b1-4)Glc
# In short: as §1
# [24] = biological target: Neu5Gc(a2-3)Gal(b1-4)[Fuc(a1-3)]GlcNAc
# In short: as §1
binder,measurement,setting,value
"AAL (Agrocybe aegerita), Q6WY08 (protein) MQGVNIYNISAGTSVDLAAPVTTGDIVTFFSSALNLNAGAGNPNNTTLNLFAENGAYLLHIAHRLQENVIIFNSRQPDGPWLVEQRVSDVANQFAGIDGKAMVTVFDHGDKYQVVINEKTVIQYTKQISGLTLSLSYNATEETSIFSTVVEAVTYTGLALEHHHHHH",glycan array binding signal (z-score),[1],-0.366
same,glycan array binding signal (z-score),Gal4S(b1-4)GlcNAc,-0.569
same,glycan array binding signal (z-score),GalNAc(b1-3)GlcNAc,-0.08
same,glycan array binding signal (z-score),[2],-0.408
same,glycan array binding signal (z-score),GlcA(b1-6)Gal,0.43
same,glycan array binding signal (z-score),[3],14.9
same,glycan array binding signal (z-score),[4],12.7
same,glycan array binding signal (z-score),[5],-0.067
same,glycan array binding signal (z-score),[6],-0.109
same,glycan array binding signal (z-score),GlcNAc(b1-3)Gal(b1-4)Glc,1.42
same,glycan array binding signal (z-score),[7],0.909
same,glycan array binding signal (z-score),[8],0.906
same,glycan array binding signal (z-score),[9],0.818
same,glycan array binding signal (z-score),[10],0.58
same,glycan array binding signal (z-score),GlcNAc(b1-3)Man,-0.511
same,glycan array binding signal (z-score),[11],-0.568
same,glycan array binding signal (z-score),[12],-0.374
same,glycan array binding signal (z-score),Kdn(a2-3)Gal(b1-3)GlcNAc,-0.066
same,glycan array binding signal (z-score),[13],-0.576
same,glycan array binding signal (z-score),Man(a1-2)Man(a1-3)Man,-0.172
same,glycan array binding signal (z-score),[14],0.045
same,glycan array binding signal (z-score),[15],-0.26
same,glycan array binding signal (z-score),[16],-0.137
same,glycan array binding signal (z-score),[17],0.214
same,glycan array binding signal (z-score),[18],-0.283
same,glycan array binding signal (z-score),[19],1.54
same,glycan array binding signal (z-score),[20],0.404
same,glycan array binding signal (z-score),[21],-0.73
same,glycan array binding signal (z-score),[22],-0.58
same,glycan array binding signal (z-score),[23],0.137
same,glycan array binding signal (z-score),Neu5Gc(a2-3)Gal(b1-4)Glc,1.34
same,glycan array binding signal (z-score),[24],0.023
